Compound activity deposited in PubChem BioAssay by National Center for Advancing Translational Sciences (NCATS).
In the library only some 0.69% were active in any assay of this set; here they are far more common.
AT treatment: qHTS Assay for Identifying a Potential Treatment of Ataxia-Telangiectasia | Potency, µM (series often up to 57.5 µM), for inactives: at the highest dose activation, most hits filed as activators | F2112 A-T fibroblasts, KAP-1 phosphorylation AlphaLISA; neocarzinostatin DNA damage 30 min before lysis | actives 0.19% (n = 320,000) | AID 485349, 2010; also: potency is read from the fitted curve at half-maximal effect; % of control where 0% means no effect; nearly all actives have a fitted effect of over 45% in size
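hTERT-immortalized A-T patient fibroblasts (F2112), 500 cells/well in OPTI-MEM, 1% FBS, got compounds for 60 min, then NCS for 30 min at 37C. Lysates were then assayed for phospho-KAP-1 by AlphaLISA (anti-pKAP1 donor, anti-KAP1 acceptor beads), 6 hr at 25C.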
PKM2 activator: qHTS Assay for Activators of Human Muscle isoform 2 Pyruvate Kinase; purified PKM2, Kinase-Glo ATP luminescence, activation; response scale: 0% is enzyme alone, no compound; Potency, µM (series often up to 57.5 µM), for the others: top-dose activation, usual class: activators; actives 0.34% (n = 260,000); also: potency is read from the fitted curve at half-maximal effect; % is scaled to controls: 0 for no effect and ±100 for the full control effect; nearly all actives have a fitted effect of over 55% in size
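Kinase-Glo luminescence reports ATP generated from ADP (0.1 mM) and PEP (0.5 mM) by purified hPK-M2 after 1 h at room temperature, pH 7.2 imidazole buffer; intermediate enzyme activity allows detecting inhibitors and activators.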
Tb PFK block: qHTS Assay to Find Inhibitors of T. brucei phosphofructokinase | actives 0.17% (n = 330,000) | Potency, µM (titrated, usually from 57.5 µM), for the others: at the top dose activity, negative = inhibition, most hits filed as inhibitors | AID 485367, 2010 | ATP-dependent 6-phosphofructokinase (Trypanosoma brucei brucei), O15648 | T. brucei PFK, ADP-Glo luminescence;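 also: potency is read from the fitted curve at half-maximal effect; 0% = uninhibited 1x PFK enzyme wells and -100% = no-enzyme wells; nearly all actives have a fitted effect of over 60% in size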
Target sequence (O15648 whole entry, looked up): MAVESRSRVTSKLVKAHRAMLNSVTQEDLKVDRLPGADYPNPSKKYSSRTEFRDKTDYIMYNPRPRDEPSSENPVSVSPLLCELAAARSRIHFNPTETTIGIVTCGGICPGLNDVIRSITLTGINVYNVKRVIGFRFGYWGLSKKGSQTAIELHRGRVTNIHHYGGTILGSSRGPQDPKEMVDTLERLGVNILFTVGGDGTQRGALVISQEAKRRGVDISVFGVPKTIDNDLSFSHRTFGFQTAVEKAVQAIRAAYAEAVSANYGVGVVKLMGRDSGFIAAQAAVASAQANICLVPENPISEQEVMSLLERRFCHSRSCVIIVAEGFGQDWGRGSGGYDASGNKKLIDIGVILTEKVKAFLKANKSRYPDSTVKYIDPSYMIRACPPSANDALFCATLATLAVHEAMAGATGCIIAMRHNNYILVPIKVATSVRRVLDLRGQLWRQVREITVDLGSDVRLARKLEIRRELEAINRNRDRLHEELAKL
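Luminescent ADP detection (ADP-Glo, two-step: ATP depletion then ADP-to-ATP conversion for luciferase) reported PFK activity after 45 min room-temperature reaction of 1.25 nM enzyme with 0.5 mM F6P and 0.1 mM ATP at pH 8.0.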
TCR act: Activators of T cell receptors: qHTS campaign; 330,000 tested, under 10 active; AID 504894, 2011; primary human leukocytes, anti-CD3, IL-2 HTRF, 48 h; Potency, µM (titrated, usually from 9.22 µM), for inactives: at the highest dose activation of IL-2 secretion, hits mostly activators; also: % of control where 0% means no effect
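HTRF read-out of IL-2 secretion: europium cryptate donor excited at 320nm, d2 acceptor emission at 665nm. Cells were primary human leukocytes incubated 48 hr with compounds and a-CD3 beads, supplying TCR signal only.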
IL2 activator: qHTS of IL-2 Activators. actives 0.065% (n = 360,000). IL-2 activation reporter assay, cell-based qHTS; stimulated with anti-CD3/CD4/CD28 beads; in transgenic mouse T cells. AID 652025, 2013. activation, % (series mostly up to about 46 µM); in the data active = activation above about 50%; inconclusive = mostly about 30% to 49%; also: 0% is about no effect
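Readout: EGFP and DsRed signals by fluorescent plate cytometry. Unstimulated transgenic mouse T cells received compound 60 min before antibody-bead stimulation, then incubated 18 h at 37 degrees C.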
Integrin act MD: qHTS for Activators of Integrin-Mediated Alleviation for Muscular Dystrophy. AID 624291, 2012. actives 0.064% (n = 350,000). Potency, µM (doses to about 38.3 µM), for the others: at the highest dose activation, most hits filed as activators. alpha7betagal myoblasts, beta-gal FDG fluorescence, 48 h;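 also: potency is read from the fitted curve at half-maximal effect; 100% = response of the positive control SU9516; nearly all actives have a fitted effect of over 60% in size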
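alpha7betagal+/- myoblasts (passage 13, 250/well) treated 48 h at 37C with compounds at 1:260 dilution of DMSO stock. Lysed, then beta-galactosidase activity read as FDG fluorescence (ex 480/em 540) after 30 min, with pre-read for autofluorescence.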
* marks the source's active call; other numbers are inactive results; ? = inconclusive; / = no result shown; [ ] = remark or other dose. Unless noted, calls follow the shape of the dose curve; as a rule, active = well fitted curve in the direction sought with a large enough effect; inconclusive = small, poorly fitted or top-dose-only effect, or another doubt; inactive = no such curve, though single readings can be large; an effect the other way counts as inactive or inconclusive.

SMILES | AT treatment | PKM2 activator | Tb PFK block | TCR act | IL2 activator | Integrin act MD
CSc1cccc(NS(=O)(=O)c2ccc3c(c2)oc(=O)n3C)c1 | 5% | 7.9µM* | -1% | 6% | -3 | -7%
N#C/C(=C/c1ccc(-c2ccc(S(N)(=O)=O)cc2)o1)c1nc2ccccc2s1 | 1% | -5% | -4% | -15%[46.1 µM] | 71* | -10%
CCCn1c(C)nc2c(NCCN(C)C)nc(C)nc21 | / | -1% | / | / | / | /
CCC(=O)NC(=S)Nc1cccc(Cl)c1N1CCCCC1 | 35µM* | -3% | 1% | -10% | -4 | -27%
Cc1ccc(C(=O)Nc2ccc(C(=O)O)cc2)cc1S(=O)(=O)NCc1ccccc1 | -3% | -1% | 0% | 3% | 535* | ?
O=S(=O)(/C(=C/c1ccc(C(F)(F)F)cc1)c1nc2ccccc2[nH]1)c1ccccc1 | 32µM* | -3% | -10% | -7%[46.1 µM] | -6 | 21%
COCCCNC(=O)CN1C(=O)/C(=C/c2ccccc2)Sc2ccccc21 | 40µM* | 3% | 1% | -1% | 1 | 4%
COc1ccc(CCC(=O)N2CCN(S(=O)(=O)c3ccc(OC)c([N+](=O)[O-])c3)CC2)cc1 | / | / | / | / | -1 | -26%
CC(=O)Nc1ccc(S(=O)(=O)N2CCN=C2SCc2cccnc2)cc1 | -2% | 16µM* | -3% | -8% | 7 | -3%
O=C(NCc1ccco1)/C(=C\c1cccs1)NC(=O)c1ccco1 | 9% | 28µM* | 1% | 3% | -1 | ?
CC(=O)Nc1nc2cc(C(N)=O)ccc2s1 | 6% | / | -6% | -10% | 0 | 11%
Cc1ccc(S(=O)(=O)N2CCOCC2)cc1C(=O)N(C)CCOc1ccc(Cl)cc1 | 22µM* | 8% | 5% | 4% | 0 | -19%
Cc1cc(C)cc(NC(=O)CN2CCN(c3ccccc3)CC2)c1 | 10µM* | / | 1% | 6% | 0 | 16%
CCOc1cc(/C=C2/C(=O)ON=C2C)ccc1OCc1ccccc1F | 8% | 16µM* | 0% | 0% | 0 | -47%
COc1cccc(NC(=O)c2ccc3c(c2)CCCC3)c1 | 7% | -29% | -5% | -3% | 0 | 5.6µM*
O=c1c(/C=N/Nc2ccccc2)c(Sc2nnnn2-c2ccccc2)nc2ccccn12 | -4% | 6% | 1% | -3% | 90* | -26%
Fc1ccc(C2CC(c3ccco3)=NN2c2ccccc2)cc1 (configuration not stated) | ? | -1% | 12% | 4% | 0 | 9%
COc1cc(C2OC(=O)c3c2ccc(OC)c3OC)ccc1O (configuration not stated) | 20% | / | -11% | / | / | /
CCOc1ccc2c(c1)s/c(=N\S(=O)(=O)c1ccc(OC)cc1)n2C(F)F | / | 1.6µM* | / | -4% | -1 | -11%
O=C(Nc1ccc(N2CCN(C(=O)c3ccccc3F)CC2)cc1)c1cncc(Br)c1 | 5% | -3% | -10% | -7% | -2 | 13µM*
O=S(=O)(c1ccc2c(c1)OCCO2)N1C[C@@H]2C[C@H]1CN2S(=O)(=O)c1c(F)cccc1F | 6% | / | 6% | 6% | 0 | /
Cn1c(=O)oc2cc(S(=O)(=O)Nc3cccc(F)c3)ccc21 | 3% | 13µM* | 18% | 10%[46.1 µM] | -4 | 13%
Cc1ccc2c(c1)C(c1ccccc1)N(C(=O)CC(C)C)CC(=O)N2 (configuration not stated) | 3.5µM* | / | 6% | -3% | -1 | 20%
Cc1ccc(C(=O)/C=C/c2c[nH]c3ccccc23)cc1 | -5% | ? | -3% | 0% | -1 | -37%
COc1ccccc1CNc1ncnc2c1nnn2Cc1ccccc1 | 4% | 20µM* | -1% | -2% | -1 | 11%
SMILES | AT treatment | PKM2 activator | Tb PFK block | TCR act | IL2 activator | Integrin act MD
O=C(OCC#CCSc1nnc(-c2cccc3ccccc23)s1)c1cccs1 | -10% | / | 2% | / | / | /
O=C(O)c1ccccc1N/N=C/c1c(Sc2nnnn2-c2ccccc2)nc2ccccn2c1=O | -5% | -24% | -2% | -4% | 15 | 0%
COCCN(CCOC)c1nc(C)nc2c1nc(-c1ccccc1)n2CCN(C)C | / | 1% | / | / | / | /
CCN(CC(=O)Nc1ccc(NC(C)=O)cc1)CC(=O)Nc1cc(C)on1 | 6% | / | -22% | 6% | -1 | -14%
Cc1ccc(NS(=O)(=O)c2ccc3c(c2)oc(=O)n3C)cc1 | -6% | 22% | 0% | -2% | -1 | -15%
Cc1[nH]nc(SCC(=O)NCc2ccccc2)c1[N+](=O)[O-] | 0% | -7% | 0% | 4% | -1 | 23%
O=C(CN1CCOCC1)NNC(=O)c1ccc(Cl)cc1 | 2% | / | 1% | -3% | 0 | -1%
O=C(NCCCn1ccnc1)/C(=C\c1cccs1)NC(=O)c1ccccc1 | 5% | -4% | -2% | 2%[46.1 µM] | -2 | 0%
O=c1oc2c(CN3CCCCCC3)c(O)ccc2cc1-c1nc2ccccc2[nH]1 | 16µM* | -5% | -5% | / | / | /
C[C@@H](C(=O)N1CCN(C(=O)OC(C)(C)C)CC1)n1cc(-c2cn([C@@H](C)C(=O)N3CCN(C(=O)OC(C)(C)C)CC3)nn2)nn1 | 22µM* | 19% | 4% | / | / | /
COC(=O)CNC(=O)[C@@]1(C)C=C[C@@H](Cc2ccccc2)N1C(=O)OC | / | 2% | / | / | / | /
COc1cc2c(cc1OC)C1O[C@](c3ccsc3)(C2)OC2=C1C(=O)OC1(CCCCC1)C2 | -4%[11.5 µM] | -1%[11.5 µM] | 2%[11.5 µM] | / | / | /
O=C(Nc1ccc(S(=O)(=O)Nc2nccs2)cc1)c1ccc(F)c(S(=O)(=O)N2CCOCC2)c1 | 4% | 23% | -5% | -4% | -1 | 10%
CCCOc1ccc(Br)cc1-c1cc(-c2ccc(Cl)cc2)[nH]c1-c1ccncc1 | / | -2% | / | / | / | /
N/C(=N\N=C\c1ccc2c(c1)OCO2)SC1CC(=O)N(c2ccc(C(=O)O)cc2)C1=O (configuration not stated) | 2% | 35µM* | 2% | -4% | 0 | -23%
COc1ccc(-c2nc3c(c4c2C[C@H](c2ccccc2)OC4)CN(S(=O)(=O)c2ccc(Cl)c4nonc24)CC3)c(C)c1 | / | -1%[11.5 µM] | / | / | / | /
COc1ccc(COC2OC[C@]3(C)[C@H]4C5=C(CN3C(=O)OC(C)(C)C)[C@H](C)C(CO)C(CO)C5CC[C@@H]24)cc1 (some centres not stated) | / | 0% | / | / | / | /
